ALOX12 inhib: 12-hLO (ALOX12) enzyme inhibition | hit rate 0.12% among 150,000 | AID 1452 | purified 12-hLO, xylenol orange hydroperoxide absorbance | Potency, µM (top dose mostly 57.1 µM), without a hit: at the top dose activity change, negative = inhibition, most hits filed as inhibitors; active means well fitted curve in the direction sought with a large enough effect; inconclusive means small, poorly fitted or top-dose-only effect, or another doubt; inactive means no such curve, though single readings can be large; an effect the other way counts as inactive or inconclusive; further: potency means the concentration at half of the fitted maximal effect; nearly all actives have a fitted effect of over 55% in size
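Hydroperoxide output read as Fe(III)-xylenol orange absorbance, 573-to-405 nm ratio, after 30 min reaction with 40 uM arachidonic acid. Enzyme: 150 nM purified human 12hLO, 15 min compound preincubation; 25 mM Hepes pH 7.0, room temperature.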
ALDH1A1 block: blocks purified human ALDH1A1 activity; Purified ALDH1A1, NADH fluorescence, propionaldehyde substrate; Potency, µM (top dose mostly 75.3 µM), without a hit: at the top dose activity, negative = inhibition, usual class: inhibitors; hit rate 7.3% among 220,000;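 further: potency means the concentration at half of the fitted maximal effect; plate controls were no enzyme wells and a reference inhibitor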
IMPase Li cell: membrane-permeable IMPase blocker, potentiated with lithium. CHO-M1 cells, IP1 TR-FRET (IP-One), carbachol + lithium. Potency, µM (highest dose often 59.4 µM), inactives show at the highest dose activity, negative = IMPase inhibition, actives largely listed as inhibitors. hit rate 0.35% among 210,000; active means well fitted curve in the direction sought with a large enough effect; inconclusive means small, poorly fitted or top-dose-only effect, or another doubt; inactive means no such curve, though single readings can be large; an effect the other way counts as inactive or inconclusive;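 further: IP1 builds up when IMPase is blocked and the TR-FRET signal falls; potency means the concentration at half of the fitted maximal effect; plate controls were basal vehicle for no effect and high inhibitor control for full effect; nearly all actives have a fitted effect of over 50% in size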
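Steps: plate 2000 CHO-M1 cells per well and culture 16–30 h; add compound and lithium; incubate 30 min, 37C; add d2-IP1 tracer and Eu cryptate anti-IP1 antibody in lysis buffer; read after 10 min at room temperature.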
PNC inhibitor: blocks assembly of the perinucleolar compartment; hit rate 3.1% among 140,000; AID 2417; activity change (PNC), negative = inhibition, % at 10 µM; PC3M PTB-GFP, PNC prevalence imaging, 16 h; stronger effect = lower value;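 active means readout at or below -70, meaning at least 70% loss of cells showing the perinucleolar compartment, a nuclear body marking cancer cells; inconclusive means readout between -30 and a set limit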;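 further: plate controls were DMSO wells for no effect and camptothecin positive control wells for full effect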
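Compounds are pinned in duplicate onto adhered PC3M cells stably expressing GFP-tagged PTB and incubated 16 h at 37 C. Cells are then fixed, nuclei stained with Hoechst, and PNC-positive cells counted.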
IMPase cell inh: IMPase inhibition in cells | AID 901 | inhibition (IP1 accumulation), % at 46.1 µM | P97697 | 120,000 tested, under 10 active | CHO-M1 cells, IP1 accumulation, HTRF TR-FRET ratio; active means well fitted curve in the direction sought with a large enough effect in the signal ratio, not every such curve was filed as active; inconclusive means small, poorly fitted or top-dose-only effect, or a change in a side signal; inactive means no such curve, though single readings can be large or run the other way; the % refers to the signal ratio;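 further: cells stimulated with carbachol in lithium chloride buffer; plate controls were DMSO basal wells for no effect and reference inhibitor wells for full effect; higher means more IMPase inhibition seen as more IP1 and lower FRET ratio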
Target sequence (P97697 whole entry, looked up): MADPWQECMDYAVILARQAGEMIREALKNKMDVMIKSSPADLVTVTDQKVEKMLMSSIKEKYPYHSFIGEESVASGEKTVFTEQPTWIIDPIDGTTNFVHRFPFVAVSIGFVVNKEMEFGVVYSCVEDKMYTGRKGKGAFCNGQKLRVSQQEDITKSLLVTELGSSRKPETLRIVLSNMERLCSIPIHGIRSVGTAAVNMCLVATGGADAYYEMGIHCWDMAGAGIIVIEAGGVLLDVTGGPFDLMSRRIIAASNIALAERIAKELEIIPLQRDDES
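Measured: the HTRF emission ratio (665/620 nm) plus the 620 nm donor channel, each fitted to the Hill equation to give AC50. Cells were CHO-M1 given compounds up to 46 uM and a 30 min carbachol stimulation at 37C.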
HPGD block: blocks human HPGD enzyme activity; P15428; purified HPGD, NADH fluorescence kinetic, PGE2 substrate; Potency, µM, for the others: at the highest dose activity change, negative = inhibition, usual class: inhibitors; hit rate 4.3% among 150,000; further: potency means the concentration at half of the fitted maximal effect
Target sequence (P15428 whole entry, looked up): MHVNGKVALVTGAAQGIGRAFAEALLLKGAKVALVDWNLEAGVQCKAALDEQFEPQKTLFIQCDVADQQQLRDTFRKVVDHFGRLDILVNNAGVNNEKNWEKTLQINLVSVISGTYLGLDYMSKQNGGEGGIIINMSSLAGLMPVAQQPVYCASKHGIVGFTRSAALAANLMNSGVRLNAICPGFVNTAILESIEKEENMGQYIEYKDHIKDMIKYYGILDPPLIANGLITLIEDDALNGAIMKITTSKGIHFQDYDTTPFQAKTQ
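20 nM HPGD preincubated 15 min at room temperature with compound in 50 mM Tris-HCl pH 8, 0.01% Tween 20. Started with 1 mM NAD+ and 30 uM prostaglandin E2; NADH fluorescence (360/450 nm) read 5 times over 30-s intervals, last minus first.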
An asterisk follows results filed as active; ? = inconclusive; · = not tested or not shown; [ ] = dose if it differs, or a comment. Hits are enriched below; roughly 11% of the tested compounds scored in any of these assays. Unless noted, the call rests on the fitted dose curve; in most records, active means well fitted inhibition curve with a large enough effect (not every such curve was filed as active); inconclusive means small, poorly fitted or top-dose-only effect, or another doubt; inactive means no such curve, though single readings can be large or run the other way. Unless noted, on the % scale 0 is the no-effect control and ±100 the full control effect.

SMILES	ALOX12 inhib	ALDH1A1 block	IMPase Li cell	PNC inhibitor	IMPase cell inh	HPGD block
CCCCn1c2ccc(F)cc2c2nnc(NN)nc21	·	2.2µM*	18%	·	·	·
COCCn1c(SCc2nnc(-c3ccccc3)o2)nc2sc3c(c2c1=O)CCC3	-8%	-8%	22%[38.3 µM]	51	9	7.1µM*
CC1(C)Oc2ccc(C(=O)N3CCCCC3)cc2N(CC(=O)NCc2ccccc2)C1=O	-3%	?	2%[38.3 µM]	30	6	-11%
CC(C)(C)NC(=O)CN(C(=O)CN1C(=O)C(=O)c2ccccc21)C(C)(C)C	·	0.13µM*	-8%	·	·	·
Cc1cccc(-n2nnnc2SC(C)C(=O)NCCC2=CCCCC2)c1 (stereo not given)	-7%	5µM*	15%[38.3 µM]	-3	5	-24%
O=C(O)/C=C\C(=O)Nc1ccc(N2CCN(c3cccc(Cl)c3)CC2)cc1	·	28µM*	8%	·	·	·
O=C(CCCc1nc(-c2ccccc2)no1)NCc1cccnc1	-3%	14µM*	9%[38.3 µM]	-5	1	-14%
CC(=O)N(/N=C1\Sc2ccccc2C1=O)c1cccc(C)c1	-1%	?	53%[38.3 µM]	?	17	3.5µM*
Cc1occc1C(=O)NC(C)C12CC3CC(CC(C3)C1)C2 (stereo not given)	·	0%	10%	·	·	·
COC(=O)C1=C(C(=O)OC)N2C=CC=CC2(C)C(C(=O)OC)=C1C(=O)OC (stereo not given)	-20%	-7%	-12%	?	·	35µM*
S=C(NCCSCc1ccc(Cl)cc1Cl)Nc1ccccc1	25µM*	-3%	2%[38.3 µM]	68	6	-27%
COc1cc(C2CC(=O)Oc3ccc(C(C)(C)C)cc32)cc(OC)c1OC (stereo not given)	-3%[0.00818 µM]	-3%	18%	·	·	-11%
O=C(O)CCC(=O)c1ccc2c(c1)OCCO2	4%	12%	-1%[38.3 µM]	36	-4	-15%
Cn1cc([N+](=O)[O-])c(C(=O)Nc2cc(Oc3cccnc3)cc([N+](=O)[O-])c2)n1	2%	13µM*	-16%[38.3 µM]	?	1	-7%
Cc1ccc(NCC(=O)c2ccccc2)cc1Cl	-3%	20µM*	11%[38.3 µM]	2	0[1.84 µM]	-25%
C[C@@H]1C[C@H](C)CN(S(=O)(=O)c2cc(Cl)c(Oc3ccc([N+](=O)[O-])cc3Cl)c(Cl)c2)C1	3%[11.4 µM]	-6%[13.5 µM]	-1%	·	·	-1%
COC(=O)N/N=C/c1c(C)nn(-c2cccc(Cl)c2)c1Cl	-2%	-1%	9%	-94*	-7	-23%
O=C1CCC(c2ccccc2)=NN1	·	-3%	-5%	·	·	·
Cn1c(Cn2c(=O)sc3ccccc32)nnc1SCc1ccccn1	-4%	2µM*	·	-5	-7	·
COc1ccc(C(=O)N2CCC3(CC2)CCN(c2ccccc2)CC3)cc1	-2%	?	7%	·	·	-12%
O=C(O)CCN1C(=O)C2C3CC(C2C1=O)C1C(c2ccccc2)c2sc(=O)[nH]c2SC31 (stereo not given)	·	2%	-3%	·	·	·
Cc1cc(C)n(-c2cc(N3CCN(C(=O)c4cccc(Br)c4)CC3)ccc2[N+](=O)[O-])n1	-19%	14µM*	2%[38.3 µM]	48	14	-13%
O=C(c1cccs1)N1CCN(C(=O)C2CCCO2)CC1 (stereo not given)	1%	?	1%	-1	10	-9%
COc1ccc(C)cc1S(=O)(=O)N(C)CC(=O)Nc1ccccc1	-2%	?	10%	-108*	0	-4%
Fc1ccc(N/N=C2/CCSc3sccc32)c(F)c1	·	19µM*	·	·	·	·
SMILES	ALOX12 inhib	ALDH1A1 block	IMPase Li cell	PNC inhibitor	IMPase cell inh	HPGD block
COCCNC(=O)Cn1cnc2sc(C)c(S(=O)(=O)N3CCC(C)CC3)c2c1=O	-3%	-12%	·	-7	-2	·
S=P(c1ccc(N2CCOCC2)cc1N1CCOCC1)(N1CCOCC1)N1CCOCC1	-8%	28µM*	-3%[38.3 µM]	?	11	25µM*
CCn1ncc(C2=NOC(C(=O)Nc3ccc(C)cc3)C2)c1C (stereo not given)	2%	9%	21%[38.3 µM]	?	8	-6%
CCCc1cc(=O)[nH]c(SCc2ccccc2Cl)n1	-6%	9%	11%[38.3 µM]	18	5	14µM*
CCc1ccc(C(=O)/C=C/Nc2ccc(S(=O)(=O)Nc3onc(C)c3C)cc2)cc1	-5%	?	9%	6	·	20µM*
N#Cc1c(SCC(N)=O)nc2c(c1-c1ccncc1)CCCC2	·	-5%	-1%	·	·	·
COC(=O)CC1Oc2cc3oc4c5ccccc5oc(=O)c4c3cc2O1 (stereo not given)	1%	?	-19%	·	·	-18%
S=C(Nc1ccc(Cl)cc1)NC1CCN(Cc2ccccc2)CC1	1%	4µM*	-5%	-21	·	-4%
O=C(CCS(=O)(=O)c1cc(Br)cc2c1N(C(=O)C1CC1)CC2)NCc1ccc(Cl)cc1	·	·	·	·	3	·
CN1CCN(c2nc(-c3ccoc3)nc3ccccc23)CC1	·	6%	3%	·	·	·
Cc1ccc(S(=O)(=O)CC(=O)N2CCOCC2)cc1	·	-5%	0%	·	·	·
CC(/C=N/n1c(-c2ccco2)n[nH]c1=S)=C\c1ccco1	-14%	32µM*	3%	62	-2	14µM*
Cn1cccc1C(=O)N1CCC2(CC1)CCN(c1ccccc1)CC2	-5%	-8%	11%	·	·	-7%
Cc1scc(C(=O)Nc2ccon2)c1-c1ccccc1	-1%	28µM*	9%[38.3 µM]	?	-3	-4%
O=[N+]([O-])c1cccnc1Oc1ccc(C2SCCS2)cc1	·	18µM*	·	·	·	·
CC(C)[C@H]1COC(c2cccc([N+](=O)[O-])c2)=N1	-4%[0.00818 µM]	-10%[120 µM]	3%	·	·	-6%
Cc1ccc(S(=O)(=O)N2CCCOC2CNC(=O)C(=O)NCc2cccnc2)cc1 (stereo not given)	0%	-15%	3%	103	·	-2%
Cc1ccc(S(=O)(=O)N2CCN(Cc3ccc4c(c3)OCO4)CC2)cc1	·	·	·	·	-3	·
COc1ccc(-c2noc(-c3cccc(OC)c3OC)n2)cc1	·	·	·	·	-2	·
Cc1cccc(/C(N)=N/OC(=O)c2ccc(Cl)cc2Cl)c1	1%	9%	0%	-2	·	16µM*
CCN(CC)c1ccc(SS(=O)(=O)O)cc1	-10%	13µM*	-35%[38.3 µM]	0	4	8.9µM*
CCCCCCCC(=O)NNC(=O)c1ccc([N+](=O)[O-])cc1	2%	?	-21%[38.3 µM]	51	1	-2%
O=c1c(-c2ccccc2)nc2cnc(N3CCOCC3)nc2n1Cc1cccs1	·	?	5%	·	·	·
CCOC(=O)c1cnn(-c2ncnc3sc4c(c23)CCC4)c1N	4%	3%	-1%[38.3 µM]	0	5	7.9µM*
